Measured values published in PubChem BioAssay (NCI).
This is part of a sample that, as a whole, favours compounds with a hit. Of some 83,000 tested, about 20% had one in any assay.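 How to read the values: 0–100, growth inhibition (40 = 60% inhibited); 0, no net growth; -100 to 0, cell death (-40 = 40% of starting cells died; -100 = all dead).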 A number with no mark means an inactive call. Calls of active or inactive are those of the source. How the source made its calls: active means growth percent below 10; inactive means the rest.

Experiments:
Test in all cases: NCI-60 one-dose screen, 48 h (100 = growth as untreated, 0 = no growth, -100 = all killed)
Details in all cases: 10 µM unless noted
SR leukemia = tested on: SR leukemia
RPMI-8226 leukemia = tested on: RPMI-8226 leukemia
OVCAR-8 ovarian = tested on: OVCAR-8 ovarian
OVCAR-5 ovarian = tested on: OVCAR-5 ovarian
OVCAR-4 ovarian = tested on: OVCAR-4 ovarian
SK-OV-3 ovarian = tested on: SK-OV-3 ovarian
IGROV1 ovarian = tested on: IGROV1 ovarian
OVCAR-3 ovarian = tested on: OVCAR-3 ovarian
HS 578T breast = tested on: HS 578T breast
NCI/ADR-RES ovarian = tested on: NCI/ADR-RES ovarian
T-47D breast = tested on: T-47D breast
BT-549 breast = tested on: BT-549 breast
MDA-MB-435 melanoma = tested on: MDA-MB-435 melanoma
SW-620 colon = tested on: SW-620 colon
MCF7 breast = tested on: MCF7 breast
HCC-2998 colon = tested on: HCC-2998 colon
KM12 colon = tested on: KM12 colon
HCT-116 colon = tested on: HCT-116 colon

SMILES | growth (SR leukemia) | growth (RPMI-8226 leukemia) | growth (OVCAR-8 ovarian) | growth (OVCAR-5 ovarian) | growth (OVCAR-4 ovarian) | growth (SK-OV-3 ovarian) | growth (IGROV1 ovarian) | growth (OVCAR-3 ovarian) | growth (HS 578T breast) | growth (NCI/ADR-RES ovarian) | growth (T-47D breast) | growth (BT-549 breast) | growth (MDA-MB-435 melanoma) | growth (SW-620 colon) | growth (MCF7 breast) | growth (HCC-2998 colon) [%] | growth (KM12 colon) | growth (HCT-116 colon)
Cc1nc2c(c(=O)[nH]1)C(c1ccccc1)c1ccc3ccccc3c1O2 (stereo unspecified) | 19.3% | 27.1% | 34.5% | 87.2% | 64.2% | 11.1% | 38.9% | 0.0339% (active) | 22.6% | 14.6% | 39.1% | 34.1% | -16.2% (active) | 20.9% | 11.4% | 56.6 | 26.2% | 
CCS/C(Nc1ccccc1)=C(\C#N)C(=O)Nc1ccc(OC)cc1 | 6.62% (active) | 25.2% | 31.2% | 63.1% | 66.7% | 22.4% | 55.7% | -12.1% (active) | 27.4% | -0.669% (active) | 25.4% | 40.5% | -47.9% (active) | 18% | 19% |  | 31% | 14.3%
CC(=O)c1sc2sc(C(C)=O)c(C)c2c1C | 75.6% | 66.7% | 84% | 93.2% | 108% | 81.2% | 101% | 110% | 92% | 95.6% | 89% | 105% | 102% | 102% | 73.1% |  | 107% | 83.1%
CCOC(=O)c1c(C)c2c(n1Cc1ccccc1)CSCC2=O | -2.43% [100 µM] (active) | -5.25% [100 µM] (active) | 17.7% [100 µM] | 33.6% [100 µM] | 11.8% [100 µM] | 19.8% [100 µM] | 32.6% [100 µM] | -2.49% [100 µM] (active) | 46.8% [100 µM] | -5.65% [100 µM] (active) | 1.4% [100 µM] (active) | -25.9% [100 µM] (active) | -9.11% [100 µM] (active) | 16.7% [100 µM] | -12.8% [100 µM] (active) |  | -4.25% [100 µM] (active) | -17.5% [100 µM] (active)
Fc1ccc(Cn2cc(CSc3nc4ccccc4o3)nn2)cc1 | 103% | 105% | 102% | 100% | 98.9% | 91.3% | 98.8% | 98.5% | 105% | 109% | 85.3% | 103% | 102% | 101% | 93.8% | 109 | 97.6% | 92.3%
NS(=O)(=O)c1ccc(-c2cc(-c3nnc(SCC(=O)Nc4ccc(C(=O)/C=C/c5ccc(Cl)cc5)cc4)n3-c3ccccc3)c3ccccc3n2)cc1 | 71.3% | 10.7% | 89.9% | 93.1% | 105% | 103% | 99.2% | 101% | 84.3% | 103% | 79.9% | 97.9% | 94% | 97.7% | 70.6% |  | 92.1% | 7.54% (active)
CC(C)(C)n1cc(-c2ccnc(NCCCNS(=O)(=O)c3ccc(C(F)(F)F)cc3)c2)c(-c2cccc(F)c2)n1 | 25.2% | 55.9% | 83.1% | 85.4% | 99.7% | 94.2% | 84.1% | 95% | 95% | 76.5% | 64.5% | 84% | 93.7% | 90% | 66.2% |  | 65.7% | 54.4%
COc1ccccc1N(C(C)=O)C1=C(Cl)C(=O)c2ccccc2C1=O | -13.9% (active) | -19.2% (active) | 19.1% | 23.1% | 22.4% | 17.6% | 13.8% | -23.3% (active) | 42.7% | 0.618% (active) | -33.1% (active) | -4.47% (active) | -13.3% (active) | -65.2% (active) | 11.8% |  | -11.4% (active) | -29.1% (active)
CC1=C(C(=O)Nc2nc(-c3ccc(Cl)cc3)cs2)[C@H](c2ccc(O)cc2)NC(=O)N1 | 113% | 109% | 105% | 106% | 98.6% | 111% | 97.8% | 95.8% | 106% | 101% | 70.5% | 90.4% | 101% | 102% | 101% | 108 | 96.9% | 
O=[N+]([O-])c1ccc(-c2cn3nc(-c4c[nH]c5ccccc45)sc3n2)cc1 | 92.2% | 93.1% | 104% | 96.9% | 88% | 88.3% | 89% | 109% | 99.9% | 99.3% | 64.8% | 99.5% | 107% | 99.9% | 79.5% |  | 83.2% | 90.8%
